Not all results are given here.
aSyn 5UTR act: Activators working through SNCA 5'UTR binding (MLPCN). alpha-synuclein 5'UTR reporter, activators screen. 300,000 compounds, 7.1% hits. activity score, % (tested at 7.5 µM), hits read low; in the data active = activity score below about -60%
* marks the source's active call; other numbers are inactive results.

SMILES | aSyn 5UTR act
O=C(CC(Nc1ccccc1)C(=O)O)c1ccccc1 (stereo not given) | -123.6*
CC(=NC1CCCCC1)C1=C(O)c2ccccc2C1=O | -120.9*
CCc1ccc(OCC(=O)Nc2ccncc2)c(Br)c1 | -441.9*
Cc1cc(C)n(-c2ncc(-c3ccccc3)nn2)n1 | -68.5*
O=c1[nH]n(Cc2ccccc2)c(=O)c2ccccc12 | -68.0*
CC(C)OC(=O)CC12CN(C)CC(CC(=O)OC(C)C)(CN(C)C1)C2=O | -98.3*
O=C(N/N=C/c1cn(Cc2cccc(F)c2)c2ccccc12)c1cc(O)cc(O)c1 | 59.2
COc1ccc2nc(/N=C(\N)NC(=O)C(C)(C)C)nc(C)c2c1 | -84.8*
CCOCC(=O)Nc1nc2ccc(OC)cc2s1 | -88.9*
CCOC(=O)/C(C#N)=C(C)/C=C1\Sc2ccccc2N1CC | -105.5*
O=c1[nH]c(/C(Cl)=C/c2cc(Cl)ccc2O)nc2cc(Cl)ccc12 | -89.7*
CCCC(=O)Nc1nnc(/C=C/c2ccccc2)s1 | -99.0*
CC(=O)Nc1nc2ccc(Br)cc2s1 | -106.7*
COc1ccccc1-n1cnc2sc(-c3ccccc3)cc2c1=O | -142.3*
CCOC(=O)C(C(=O)OCC)C1OC(=O)c2cc3c(cc21)C(=O)OC3C(C(=O)OCC)C(=O)OCC (stereo not given) | -77.3*
CCC(=O)NC(c1ccccc1)c1nc2ccccc2[nH]1 (stereo not given) | -79.1*
Cc1cccc(NCc2nc3ccccc3n2C)c1 | -192.8*
COc1cccc(OCc2nc3ccccc3[nH]2)c1 | -136.9*
CCCCOc1ccc(-c2csc(N)n2)cc1[N+](=O)[O-] | -140.9*
CC(=O)NCCNC(=O)c1ccc(CSc2ccc(Cl)cc2)cc1 | -132.0*
Cc1cccc(CSc2nnc(-c3ccccn3)n2N)c1 | -69.3*
COc1ccccc1CCC(=O)Nc1ccc(C)cc1Cl | -160.2*
COc1cc(/C=C/C(=O)c2ccc(Cl)s2)cc(OC)c1O | -164.1*
Nc1ccn([C@@H]2O[C@H](CO)[C@@H](O)[C@@H]2O)c(=O)n1 | 81.1
CN(C)CCCNc1cc(-c2ccccc2)nc2cc(-c3cccc(F)c3)nn12 | -61.7*
SMILES | aSyn 5UTR act
CC(=Nc1ccc(O)cc1)c1sc2ccccc2c1O | -186.7*
Cc1c(C(=O)Nc2cccc(Cl)c2)c2ccccn2c1CCc1ccncc1 | -102.9*
COc1cc(C(=O)Nc2ccccc2C(=O)Nc2ccccn2)cc(OC)c1OC | -66.5*
COc1ccc(C=C2c3ccccc3C(=O)c3ccccc32)c(OC)c1 | 97.6
O=C(c1ccc(CS(=O)c2ccccc2Cl)o1)N1CCN(c2ccccc2)CC1 (stereo not given) | 110.1
CCOC(=O)c1cc(-c2ccccc2)sc1NC(=O)COC(=O)c1cccc(S(N)(=O)=O)c1 | 71.6
C/C(=N\NC(=O)c1ccoc1C)c1ccc(Br)s1 | -64.9*
S=C(Nc1ccc2c(c1)OCCO2)Nc1ccc2c(c1)OCO2 | -75.3*
COc1cc2c(cc1OC)CN(C(=O)c1ccc([N+](=O)[O-])o1)CC2 | -175.0*
COc1ccc(NC(=O)c2ccco2)c([N+](=O)[O-])c1 | -75.8*
Cc1ccc(C)c(NC(=S)NNC(=O)c2csc(C(C)C)c2)c1 | -99.6*
CCN1CCN(Cc2ccccc2NC(=O)Nc2ccc(C)cc2)CC1 | -169.9*
COc1cc(CNC(C)c2ccccc2)cc(Br)c1OCc1ccc(F)cc1 (stereo not given) | 58.7
C=COC(=O)c1sc2nc(C)cc(C)c2c1N | -61.7*
CCc1cc2c(C)ccc(C)c2nc1SCC(=O)Nc1cc(C)on1 | 55.1
O=C(NNc1nc2ccccc2s1)Nc1ccccc1 | -254.7*
O=C(Nc1cccc(O)c1)c1cnn2cccnc12 | -109.7*
CCOc1cc2nc(-c3ccc(OC)c(OC)c3)nc(NCCCN3CCOCC3)c2cc1OC | -64.8*
CCC(=O)Nc1cccc(NC(=S)NC(=O)c2ccccc2Cl)c1 | -81.9*
CSc1nc(O)c(N=Nc2ccc(F)cc2F)c(=O)[nH]1 | -137.8*
Cc1ccc(-c2noc(-c3ccno3)n2)cc1 | -126.3*
Cc1cc(N/N=C/c2ccc([N+](=O)[O-])o2)nc2ccccc12 | -133.2*
COc1ccc(OCc2cc(C(=O)N(C)Cc3cc(C4CC4)n[nH]3)no2)c(Cl)c1 | -189.0*
C=CCOc1ccc(C(=O)NC2CCCCC2)cc1 | -161.1*
Cc1cc(C(=O)COC(=O)c2ccc(O)cc2)c(C)n1-c1ccccc1F | -78.2*
SMILES | aSyn 5UTR act
COc1ccc(Cl)cc1NC(=O)c1cnc2n(c1=O)CCS2 | -78.4*
Cc1cccc(OCCOC(=O)c2c(-c3ccccc3)noc2C)c1 | -96.7*
Cc1ccc(C2Nc3ccccc3-c3nc4ccccc4n32)o1 (stereo not given) | -104.3*
Cc1ccccc1C(=O)O/N=C/c1c(N2CCOCC2)n(C)c2ccccc12 | 86.5
COc1cc(/C=N/NC(=O)Nc2ccccc2)ccc1OC(C)=O | -187.8*
CCCCC(=O)Nc1ccc2c(c1)oc1ccccc12 | -250.8*
CCOc1ccc2nc(N3CCOCC3)nc(C)c2c1 | -178.1*
O=C(c1ccc(S(=O)(=O)Cc2cc(F)ccc2F)c([N+](=O)[O-])c1)N1CCCCC1 | -102.3*
CCC(=O)Nc1cccc(-c2nnc(SCC(=O)c3ccccc3)n2C)c1 | -103.0*
O=C(COc1ccccc1)NCCSCc1ccccc1Cl | -64.5*
Cc1ccc(N2CN=C3SCC(=O)N3C2)cc1C | -120.9*
Cc1csc2ncc(C(=O)Nc3ccccc3Cl)c(=O)n12 | -204.3*
CC1CCN(CCCOc2ccc(OCc3ccccc3)cc2)CC1 | -69.0*
O=C(c1ccco1)N1CCCN(Cc2cn[nH]c2-c2ccc(-c3ccccc3)cc2)CC1 | -95.3*
OCc1c(OCc2cccc(F)c2)ccc2ccccc12 | -110.8*
CCOc1ccc(C2=Nc3ccccc3C(c3ccc(N4CCOCC4)cc3)=NN2)cc1 | -94.5*
CC(=O)Nc1cccc(NC(=O)C(=O)Nc2ccc3c(c2)N(C(=O)C2CC2)CCC3)c1 | -91.7*
Brc1ccc(OCc2nc3ccccc3[nH]2)cc1 | -213.6*
C=CCn1c(=O)/c(=C2/Sc3cc(OC)ccc3N2C)s/c1=C1\C(=O)N(CC)C(=S)N1C | -98.0*
Cn1ccnc1SCC(=O)Nc1ccc2c(c1)OCO2 | -107.2*
CC(C)CNC(=O)COCc1cc(-c2ccc3c(c2)OCO3)on1 | -76.9*
C/C(=N\Nc1ccc(C(=O)O)cc1)c1ccc(-n2ccnc2)cc1 | -70.2*
O=C1c2ccccc2CN1CCSC(=S)N1CCOCC1 | -105.3*
CC1CCN(S(=O)(=O)N2CCC(C(=O)NC3CCCC3)CC2)CC1 | -96.8*
COc1cccc(-c2cn3nc(C)c(C)nc3n2)c1 | -69.9*
SMILES | aSyn 5UTR act
O=C(NN=C1CCCC1)c1n[nH]c2c1CCCC2 | -72.6*
O=C(Nc1ccc(-c2nc3ccccc3s2)cc1)C1=COCCO1 | 94.2
Cc1occc1C(=O)NNC(=O)c1ccccc1C(=O)O | -73.9*
C/C(=C\C(=O)c1ccc(Br)cc1)NCc1ccccc1 | -112.8*
Cc1ccc(-c2nc3cc(C)ccc3o2)cc1 | 72.5
O=C(Nc1ccc(NC(=O)c2cccnc2Cl)cc1)c1cccc(Cl)c1 | -102.0*
Cc1[nH]c(N=Nc2ccccc2)nc1N=Nc1ccccc1 | 62.7
Cc1ccc(/C(N)=N/OC(=O)CCC2CCCC2)cc1 | -85.2*
Cc1cccc(C)c1NC(=S)N=Nc1c(O)n(C)c2ccc(S(=O)(=O)N3CCOCC3)cc12 | 71.4
COC(=O)C1CCN(C(=O)c2oc3c(Cl)cc(C)cc3c2C)CC1 | -74.1*
Cn1c2ccccc2c(=O)c2cc(C#Cc3ccsc3)ccc21 | -187.3*
CCOc1ccc(-c2csc(NC(=O)c3ccco3)n2)cc1 | -125.5*
c1cncc(-c2noc(-c3cccc4ccccc34)n2)c1 | -225.5*
Cc1cc2ncc(-c3cccc(Cl)c3)cn2n1 | -117.3*
COC(=O)c1sc(NC(=O)c2ccco2)nc1C | -69.0*
S=C(Nc1ccccc1)c1nc2ccccc2s1 | -170.2*
Oc1csc(Cc2nc(-c3ccc(-c4ccccc4)cc3)cs2)n1 | -112.3*

Screens: PubChem, Broad Institute
